In the supplement of paper PMC10681739 one finds ETS1 binding intensity and RUNX1 binding intensity data, which are given here for 21 sequences.

Experiment [1] addresses T1, ETS1 (UniProt P14921).
T1 sequence: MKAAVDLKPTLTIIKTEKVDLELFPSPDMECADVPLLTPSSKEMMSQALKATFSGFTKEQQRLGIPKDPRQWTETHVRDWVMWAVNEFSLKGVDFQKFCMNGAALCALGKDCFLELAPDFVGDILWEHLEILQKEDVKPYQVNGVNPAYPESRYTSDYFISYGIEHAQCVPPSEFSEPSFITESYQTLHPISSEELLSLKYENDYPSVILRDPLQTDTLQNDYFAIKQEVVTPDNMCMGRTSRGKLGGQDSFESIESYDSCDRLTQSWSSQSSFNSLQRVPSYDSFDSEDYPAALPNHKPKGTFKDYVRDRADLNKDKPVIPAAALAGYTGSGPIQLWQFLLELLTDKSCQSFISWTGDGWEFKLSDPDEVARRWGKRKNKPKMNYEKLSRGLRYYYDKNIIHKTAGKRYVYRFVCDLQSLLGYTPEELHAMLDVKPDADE
Kind of experiment: ETS1 binding intensity (PBM fluorescence), ETS1 alone (arbitrary fluorescence units); higher = stronger binding. The conditions noted are these: ETS1 concentration 1 nM; RUNX1 concentration 0 nM.

The target of experiment [2] is RUNX1 (UniProt Q01196). Kind of experiment: RUNX1 binding intensity (PBM fluorescence), RUNX1 alone (arbitrary fluorescence units); higher = stronger binding. The conditions noted are these: RUNX1 concentration 2 nM; ETS1 concentration 0 nM. The procedure: (§1)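 Cooperative gcPBM on 36-bp genomic probes with neighbouring ETS1 and RUNX1 sites. Recombinant human RUNX1 (2 nM) was incubated alone or with ETS1 (25 nM) and detected with anti-RUNX1 antibody plus Alexa488 secondary. Values are medians over 4 replicate spots; the RUNX1+ETS1 data were normalised to the RUNX1-only data. The probes sit in constant array flanks that are not printed.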

The target in experiment [3] is T1, ETS1. In words: ETS1 binding intensity (PBM fluorescence) in presence of RUNX1, normalised to ETS1-only experiment (arbitrary fluorescence units); higher = stronger binding. The conditions noted are these: ETS1 concentration 1 nM; RUNX1 concentration 25 nM.
The target of experiment [4] is RUNX1 (UniProt Q01196). Kind of experiment: RUNX1 binding intensity (PBM fluorescence) in presence of ETS1, normalised to RUNX1-only experiment (arbitrary fluorescence units); higher = stronger binding. The conditions noted are these: RUNX1 concentration 2 nM; ETS1 concentration 25 nM. The procedure: as §1
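Wherever RUNX1 binding intensity (PBM fluorescence) in presence of ETS1, normalised to RUNX1-only experiment is given: Full-length recombinant human ETS1 or RUNX1 bound to double-stranded 36-bp genomic probes on microarrays, detected by protein-specific primary antibody and Alexa488 secondary, spot fluorescence as median of four replicate spots.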
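Wherever RUNX1 binding intensity (PBM fluorescence), RUNX1 alone is given: Full-length recombinant human RUNX1 bound to double-stranded 36-bp genomic probes on a high-density microarray, scored as Alexa488 fluorescence per spot via anti-RUNX1 antibody, median of four replicate spots.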

Sequence of RUNX1 (Q01196 whole entry): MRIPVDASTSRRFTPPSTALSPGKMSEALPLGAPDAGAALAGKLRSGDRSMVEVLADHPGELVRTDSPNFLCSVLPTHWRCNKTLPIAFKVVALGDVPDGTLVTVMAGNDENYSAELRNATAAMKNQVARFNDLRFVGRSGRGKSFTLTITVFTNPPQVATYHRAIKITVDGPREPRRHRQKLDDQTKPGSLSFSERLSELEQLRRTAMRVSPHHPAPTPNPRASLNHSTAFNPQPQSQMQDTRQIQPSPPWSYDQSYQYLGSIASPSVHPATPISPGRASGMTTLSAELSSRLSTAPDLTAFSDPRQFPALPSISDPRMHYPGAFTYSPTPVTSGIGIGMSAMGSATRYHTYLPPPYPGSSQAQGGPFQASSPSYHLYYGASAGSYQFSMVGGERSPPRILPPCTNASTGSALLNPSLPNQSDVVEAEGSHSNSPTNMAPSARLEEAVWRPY

With CGTCACTTCCCACGCGACTGCCTGCGGGAAACATGG, the ETS1 binding intensity amounted to 550 with ETS1 [1] and 704 in the experiment with ETS1 [3]. The RUNX1 binding intensity with RUNX1 [2] came to 1150; with RUNX1 [4], 1680.

Take CGAACGCCGGACGTTCTGGGCACGTGACCGCCACCC: the ETS1 binding intensity with ETS1 [1] came to 643; with ETS1 [3], 1100. The figures for the RUNX1 binding intensity in the experiment with RUNX1 [2] and in the experiment with RUNX1 [4] were 863 and 938, respectively.

Take GTGGCCTCTTCAACAGGAAACCACAATATTTTTGTT: the ETS1 binding intensity with ETS1 [1] was determined as 4610; with ETS1 [3] it was 10500. Besides, the RUNX1 binding intensity with RUNX1 [2] turned out to be 1410; in the experiment with RUNX1 [4], 2710.

For CTCACAGAAGAGGCAGGAAGTGGTTTGAGTTATCAT, the values for the ETS1 binding intensity with ETS1 [1] and in the experiment with ETS1 [3] were 9460 and 13700, respectively. For the same sequence, the values for the RUNX1 binding intensity in the experiment with RUNX1 [2] and with RUNX1 [4] were 820 and 1590, respectively.

As for CATTGATCAAAGACAGGATGTGGTAACAGGCAGTTA, the ETS1 binding intensity was determined as 8340 in the experiment with ETS1 [1] and 39500 with ETS1 [3]. The RUNX1 binding intensity with RUNX1 [2] was 760; in the experiment with RUNX1 [4], 3100.

Consider GGCTTCCTGCCCAACTACCAAGAAAAAGCCACAAAG, for which the ETS1 binding intensity was determined as 453 with ETS1 [1] and 962 with ETS1 [3]. The RUNX1 binding intensity with RUNX1 [2] was determined as 1100; with RUNX1 [4], 2040.

Turning to CAAGAGGAACCGGAACTTTGGAAACCACATTCTTAT, the ETS1 binding intensity amounted to 1400 with ETS1 [1] and 4800 with ETS1 [3]. The figures for the RUNX1 binding intensity with RUNX1 [2] and in the experiment with RUNX1 [4] were 911 and 1480, respectively.

Consider AGGCAAACAGGATGTTCCTCTCCCACATGCAGACTT, for which the ETS1 binding intensity worked out at 4200 in the experiment with ETS1 [1] and 3770 with ETS1 [3]. Also, the values for the RUNX1 binding intensity with RUNX1 [2] and with RUNX1 [4] were 806 and 1300, respectively.

On to CGCCGGCTCCCGGATGTTGTGGGGATCAGCGCCCGC, for which the results for the ETS1 binding intensity with ETS1 [1] and with ETS1 [3] were 3270 and 3760, respectively. For the same sequence, the RUNX1 binding intensity was 771 with RUNX1 [2] and 1260 with RUNX1 [4].

Take CGAAAGTGACCGGAAGTAACCGCCGGGCCAAGATGG: the results for the ETS1 binding intensity with ETS1 [1] and with ETS1 [3] were 17800 and 18200, respectively. Also, the RUNX1 binding intensity is 795 in the experiment with RUNX1 [2] and 1530 with RUNX1 [4].

With ACCTCTCTCACTTCCTACCAGAGAACCACAGCCAAG, the ETS1 binding intensity was determined as 538 with ETS1 [1] and 404 in the experiment with ETS1 [3]. Besides, the RUNX1 binding intensity with RUNX1 [2] was 1490; with RUNX1 [4], 2150.

Turning to CCTCACCCAGGAAGTGGCTGCGGCTGTCTCAGGGTT, the results for the ETS1 binding intensity with ETS1 [1] and with ETS1 [3] were 2450 and 3340, respectively. The values for the RUNX1 binding intensity with RUNX1 [2] and with RUNX1 [4] were 770 and 1440, respectively.

Regarding ACCAGCAACGGAAATCAGATCTCTTGTGGTTATTAT, the ETS1 binding intensity in the experiment with ETS1 [1] was 1480; with ETS1 [3] it was 7160. Further, the RUNX1 binding intensity turned out to be 994 with RUNX1 [2] and 1680 in the experiment with RUNX1 [4].

Turning to TGGAACAATGCTGCTTCCTGTGGGTGTCCCCCGGCC, the values for the ETS1 binding intensity with ETS1 [1] and with ETS1 [3] were 1140 and 1400, respectively. In addition, the RUNX1 binding intensity was found to be 698 in the experiment with RUNX1 [2] and 1330 with RUNX1 [4].

As for AGCTCCCCTCCCCGGAAACTTGACCACCTAGCCCAG, the ETS1 binding intensity in the experiment with ETS1 [1] came to 1510; with ETS1 [3], 1660. For the same sequence, the RUNX1 binding intensity in the experiment with RUNX1 [2] came out at 875; with RUNX1 [4], 813.

Take AGATGCAGAACAGGAAGTGGTTTAGAAAGCCACTCT: the ETS1 binding intensity with ETS1 [1] is 8980; with ETS1 [3], 13700. In addition, the RUNX1 binding intensity with RUNX1 [2] amounted to 827; with RUNX1 [4], 2720.

As to TTCAATCACAGGAAACAGACGTCACCCACAGACCTA, the values for the ETS1 binding intensity with ETS1 [1] and with ETS1 [3] were 1090 and 2200, respectively. Moreover, the RUNX1 binding intensity with RUNX1 [2] worked out at 794; with RUNX1 [4] it was 983.

GATGGTGTCTTTTGGGGATGTGGGTTTGGGGGATGG: the ETS1 binding intensity was found to be 564 in the experiment with ETS1 [1] and 1610 in the experiment with ETS1 [3]. Also, the RUNX1 binding intensity with RUNX1 [2] was 835; with RUNX1 [4], 961.

Turning to GCAACAGGAAGGACCAAGTCCCCTCCCGCAATTTTA, the ETS1 binding intensity came out at 627 with ETS1 [1] and 955 with ETS1 [3]. The RUNX1 binding intensity with RUNX1 [2] worked out at 888; with RUNX1 [4], 1020.

CCAGCTACACAGGATGCTGCGGTGGGCGGAATGCTC: the figures for the ETS1 binding intensity with ETS1 [1] and in the experiment with ETS1 [3] were 2160 and 9170, respectively. In addition, the RUNX1 binding intensity in the experiment with RUNX1 [2] came to 801; with RUNX1 [4], 1970.

ATCACAAGCAGAGGATGTGGTTAGTGTTTCGTTCCA: the ETS1 binding intensity with ETS1 [1] came to 804; with ETS1 [3], 5580. For the same sequence, the RUNX1 binding intensity with RUNX1 [2] turned out to be 995; with RUNX1 [4], 2160.
